The source of these data is the supplement of paper PMC10681739.

In all, about 4,100 sequences were measured (“arbitrary fluorescence units”: median about 780, highest 2% from about 22,000 on). This is one part of a sample in which the highest values are shown more often than they occur.

The test concerns the target T1, ETS1 (UniProt P14921).
T1 sequence: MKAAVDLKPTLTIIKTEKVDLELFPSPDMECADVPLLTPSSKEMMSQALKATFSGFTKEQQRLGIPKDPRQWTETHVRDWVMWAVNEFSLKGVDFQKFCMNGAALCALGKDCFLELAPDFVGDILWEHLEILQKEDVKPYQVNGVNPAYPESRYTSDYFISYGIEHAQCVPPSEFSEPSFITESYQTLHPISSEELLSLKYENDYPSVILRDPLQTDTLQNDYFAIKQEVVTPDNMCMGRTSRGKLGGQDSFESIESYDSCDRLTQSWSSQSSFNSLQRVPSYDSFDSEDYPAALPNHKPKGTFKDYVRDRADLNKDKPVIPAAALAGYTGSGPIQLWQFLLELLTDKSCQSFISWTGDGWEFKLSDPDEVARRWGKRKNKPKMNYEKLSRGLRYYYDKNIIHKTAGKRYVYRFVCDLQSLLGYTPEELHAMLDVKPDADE
The test is described as follows: ETS1 binding intensity (PBM fluorescence), ETS1 alone (arbitrary fluorescence units); higher = stronger binding. As to conditions: ETS1 concentration 1 nM; RUNX1 concentration 0 nM. The method, then:
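gcPBM on 36-bp genomic-derived probes (partner site mutated) containing one ETS1 site and no RUNX1 site. Recombinant human ETS1 (1 nM) was incubated alone or with RUNX1 (25 nM) and detected by anti-ETS1 antibody fluorescence. Values are medians over 4 replicate spots (not normalised). The probes sit in constant array flanks that are not printed.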
On to ACTCACTTCCGTTTAGCTTATCAACTACCAAGAGAC, for which the ETS1 binding intensity came to 35500. In the case of CTTAGCGGAAGAGGCGTGACCCAGGCGTACCCCAGG, the ETS1 binding intensity is 1380. Turning to CCGGGCGCCACTTCCGGTCCCCGTGGACACGTGACC, the ETS1 binding intensity came out at 53800. For GCTCGTTTGGGGTTACTGACATCCGGCCTTCATTTC the value was 5140; for GACAAGATTGCAGGTGGCAACCCCATCCGGTTTGTT, 1400; for GTGTCCTGTGCTCTCCTCTGCGCCACTTCCCTGCCT, 623.

For TAGGTCACCTCCGCGACACAGCAACGGAAGTAGGGT, the ETS1 binding intensity turned out to be 1110. For GACCACTTCCTTTCTGTGTTTTGGGGTTTCACAACT, the ETS1 binding intensity came to 11900.

GCTGCTTCCGGCCGCTGGTCGCAGGGCTGAGGGACT came in with an ETS1 binding intensity of 26400. Consider CCCAATTTCCTTTGCTCTGCTGTCTGCCAACCCCAA, for which the ETS1 binding intensity turned out to be 3560. Sequence GGTGACGTCAACGCGTTCACCAGCCCGGAAGTGCGC registered an ETS1 binding intensity of 1230. Sequence AAACCAGAGGAAGTGGATTCCAACTACAAACCTCAC returned an ETS1 binding intensity of 1830. The sequence CCGCTTCCGGCCTTCGCCCGGCTTAGCCGCGTCGCA returned an ETS1 binding intensity of 34700. The sequence ACCCACTTCCTGTTAGAGCATCTTTGCAACCCCAGG registered an ETS1 binding intensity of 30200. Sequence GCCCTACCCAGCGGCGGCCGGACGCTTCGGCGCAGG gave an ETS1 binding intensity of 435. Take TCCGTGAGGTGCAGCAGGTCGGTAGGCGGGAAATGG: the ETS1 binding intensity worked out at 378. For CCGCCGACACACTTCCGGCGGCCACCAGAGGGTATT the value was 21200; for AGGGGCAGAGCACAGCACCACCGGAAGTAGGGCTCA, 9450.

The sequence AGTTTTCCGTCGGGCTCCCAGTGACGCCGAAGAGGT gave an ETS1 binding intensity of 2580.

CGCCTCATTTCCTGTGCAACTGCTGTAAAAATAGGA returned an ETS1 binding intensity of 22400. The sequence ACAGAGGTGCTACCCCAAGGACCGGAAGCAGAGACC returned an ETS1 binding intensity of 3940. Sequence CTAGCTGTGGACAGGAAACGAGTGGATTTTGTGATC returned an ETS1 binding intensity of 3740. For GCGCAAAGCCGGAAGGAGGGGTTTGGGGCTGGGGAG the value was 4130. The sequence GCCGCTGGGTAGGCGGAAGTAGCCGCTGGCATGGCA gave an ETS1 binding intensity of 2800. With TGAACTCCGCCCAGCGCGATCCGGAAGCCTAGCGCC, the ETS1 binding intensity amounted to 443.

On to GGGCCCCTCAGCCCGACCGCCTGACCGGAAGTGCAG, for which the ETS1 binding intensity turned out to be 5030. On to TTCAGGCGGCAAAGAACAGACCTGCAGGAGGAAATA, for which the ETS1 binding intensity came to 404. With CCTGCTGCTGTCAGCCCTGTCTCTTCCTGTTTCTGC, the ETS1 binding intensity worked out at 1030. On to CCTGACTTCCTCCTCCCCCTCCCGCCCCAATTCCGC, for which the ETS1 binding intensity was 4620. The value for CTCCTGCTCACAGAAGCTCACTGTTTCCTGTCTAGC was 2690; that for CCTGCCTTCCGTCTTCCAGGCAGAACGACAGAGAGG was 1710. Sequence ACTTTGTCAGTGTAGTTTTCACATCCTGTCCTAGCT came in with an ETS1 binding intensity of 2870. CTCTTCCGGCCGCGAGGAGCGCGACAGCGGCCCCTG registered an ETS1 binding intensity of 14400.

The sequence AGACCCTGTTGTCACATGGCAGGAAGTCTGCAGGTT came in with an ETS1 binding intensity of 1060. For the sequence TGTCTCATTTCCTGTAGGTAACAGGCACCAAAATAG, the ETS1 binding intensity came out at 26500. Turning to CTTATCAACTACCAAGAGACATTTCCCCTTTGTACT, the ETS1 binding intensity is 558. In turn, CCACCGTGCTGTAAACTGCACTTCCTCACTTAGCAC displayed an ETS1 binding intensity of 870.

CAGCATGAGGGTGCACACACCGCTTCCTTAGAGGTT gave an ETS1 binding intensity of 757. The value for GACGCAGCCCCAGAGCGATTCGCGTCCCGGAAGCGG was 491; that for GCGAGCACTTCCGGTGTGTGAGCCTGCTGTTGCTAC was 32800; that for GCCTGCGCTCTTTCCGGTAGCCAGAGCCTCGTCTAA was 8280.

Consider CCGTACTTCCGCTTTACTCAGATTTTGGACCTCGGG, for which the ETS1 binding intensity came to 30200. Turning to TAGGGGCTGAGGGTCCGGGCGGAAGTGGGGCAGGCG, the ETS1 binding intensity was 2500. Take TTTTTTCCGCCTGTAGGGTCACATTGGGGTTGATTG: the ETS1 binding intensity came out at 2790. TCTAAATCACTTCCTGTTACAGAAACTACAGGCCTG registered an ETS1 binding intensity of 26900. Sequence TGACATTTCCGGCCCCACCTCGGCCTGCAGCGCCGC had an ETS1 binding intensity of 40200.

GCGAGAGGGAGGAAGTGACTCACCAACCCCAACAAA registered an ETS1 binding intensity of 2690.

Consider CTCCTGGGCTTGTAGTTAGAACATCCTGCAGCAAAG, for which the ETS1 binding intensity was determined as 1130. Take AGCGCTTCCTGGCTCCGGCCCCGCCCCTGCAGTCGG: the ETS1 binding intensity was found to be 6440. CTAAAGGCAGGGACTACAAACACTTCCTGTTTGTGT yielded an ETS1 binding intensity of 7710. On to GGACGCTTCCGGTGGAAGGGAGCTGTTACGGGGCTT, for which the ETS1 binding intensity turned out to be 32900.

Sequence TCCAGCGCCGCTGGGCCAACGAGAGCGCTTCCGGCC gave an ETS1 binding intensity of 1740. In turn, ATGAGCTATTTCCTGCCTTGTTGTCAGAGCCAGACT registered an ETS1 binding intensity of 23500. The sequence GAGAACTTCCGGTGCGCTCCCCGGGACTGCAGTCCC returned an ETS1 binding intensity of 46000. Regarding GTGGCTGTCGTTGAACTGACTCTCGGGTTTCCGCTC, the ETS1 binding intensity turned out to be 606. On to AATGAGCCCCAGAACCCTTTTCCTTCCGGCCTGTGC, for which the ETS1 binding intensity amounted to 1520. On to CGGAGAGCTCGCGGCAATTCCGTTTCCCCGCCCTTT, for which the ETS1 binding intensity is 404. Sequence TAGGTTTGGGGTAGAAGCTGCAGGAACTTCCTGTCC came in with an ETS1 binding intensity of 1710. In turn, GGCGGCTGTGAGCGCAAAACCCAAAACTTCCGATGG returned an ETS1 binding intensity of 452.

CCGGTCGGGGCTGCAGCCGCTTCCGGAGCCGCGGGC yielded an ETS1 binding intensity of 3060. For CTGTCGTGACCCGGCAGGAGTAGCGTCGGAAGCAAT the value was 403. In turn, TACGCACACGCTTCGGGATCCTTCCGCTCCGGGTTA yielded an ETS1 binding intensity of 644.

The sequence TACTCTAAAGCACTTCAAACCTCCACTTCCTGCCCC returned an ETS1 binding intensity of 2240.
